38 molecules from PubChem BioAssay (NCATS) can be followed below.

Inconclusive results are not listed. Unmarked numbers belong to inactive results. Activity calls are given as the source filed them. Calls come from the whole dose curve; as a rule, active = well fitted inhibition curve with a large enough effect; inconclusive = small, poorly fitted or top-dose-only effect; inactive = flat fitted curve, though single readings scatter.

Assay [1] has as its system HEK293. Briefly: Cytotoxic Profiling of Annotated Libraries Using Quantitative High-Throughput Screening (AID 1296008). Note: nearly all actives have a fitted effect of over 60% in size. To be noted: Five cell lines viability, CellTiter-Glo ATP luminescence, 48-72 h; max response: hits give low values. In outline:
(§1)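 Cells exposed to compounds for 48 or 72 hr at 37 degrees Celsius. Viability read as ATP-coupled luminescence with CellTiter-Glo after 10 min at room temperature.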

For assay [2], the system named is HaCat. Described as above. Particulars: Five cell lines viability, CellTiter-Glo ATP luminescence, 48-72 h; max response: hits give low values. In short, it runs like this: as §1
For orientation: Cellular ATP, detected with luciferase, serves as a proxy for viable cell number.
% is set by controls: 0 for no effect and ±100 for the full control effect; potency is the fitted concentration of half-maximal effect.

On to `Cn1ncc(Cl)c1-c1cc(C(=O)NC(CN)Cc2ccc(F)c(F)c2)oc1Cl` (stereo not given), for which the Potency in assay [1] is 0.231 µM (active).

With `COc1ccccc1S(=O)(=O)Nc1ccc2c(c1)CN(C)C(=O)N2`, the Potency in assay [1] was 6.51 µM (active). Besides, in assay [2], the max response is 2.92%.

Regarding `COc1ccc(C#Cc2ccc(C(=O)N3CCC[C@@H](O)C3)c(F)c2)cc1`, the Potency in assay [1] is 13 µM (active). In addition, the max response in assay [2] was -33.7%.

On to `N#Cc1ccc2ncnc(NCCc3ccccc3)c2c1`, for which, in assay [1], the Potency was 18.4 µM (active).

With `CCCc1cc(C)[nH]c(=O)c1CNC(=O)c1cc(-c2ccc(N3CCN(C(C)C)CC3)nc2)cc2c1cnn2C(C)C`, the Potency in assay [1] was 11.6 µM (active).

For `Cc1cc(N2CCOCC2)ccc1Nc1nc(NC2CCCCC2)c2[nH]cnc2n1`, the Potency in assay [1] was 0.326 µM (active).

In the case of `CC(=O)N1CCN(CCOc2ccc(C3CCN(C4=Nn5c(nnc5C(F)(F)F)CC4)CC3)cc2)CC1`, the Potency in assay [1] is 9.2 µM (active). Moreover, the max response in assay [2] was -1.46%.

Take `O=C(NC1(c2ccccc2)CC1)c1c(CN2CCC(N3CCCCC3)CC2)c(-c2cccc(C(F)(F)F)c2)nc2cc(Br)ccc12`: the Potency in assay [1] was 14.6 µM (active).

As for `Cc1cc(F)c(C(=O)Nc2cccc(-c3nncn3C(C)C)n2)cc1-n1cnc(C2CC2)c1`, the Potency in assay [1] is 10 µM (active).

As to `CC(C)(C)c1ccc(-c2nc3c(N4CCN(Cc5ccc6nccnc6c5)CC4)cccc3[nH]2)cc1`, the Potency in assay [1] is 4.11 µM (active). The max response in assay [2] was -27.9%.

Take `CN(C)CCCn1cc(C2=C(c3c[nH]c4ccccc34)C(=O)NC2=O)c2ccccc21`: the Potency in assay [1] was 14.6 µM (active). Moreover, the max response in assay [2] was -0.893%.

As for `CC(C)C[C@H](C(=O)O)c1cc(-c2ccc(C(F)(F)F)cc2)cc(-c2ccc(C(F)(F)F)cc2)c1`, in assay [1], the Potency was 10.3 µM (active). The max response in assay [2] was 1.64%.

As for `C=C1C(=O)OC2C(OC(=O)C=C(C)C)C(C)=C3C(=O)C=C(C)C3C(O)C12` (stereo not given), the Potency in assay [1] is 6.4 µM (active).

`Cn1ncc(Cl)c1-c1cc(C(=O)N[C@H](CN)Cc2ccc(F)c(F)c2)oc1Cl`: in assay [1], the Potency is 0.366 µM (active).

As to `O=C(Nc1cccc([N+](=O)[O-])c1)c1cccc(S(=O)(=O)N2CCCCCC2)c1`, the Potency in assay [1] is 6.51 µM (active). The max response in assay [2] was -27.5%.

In the case of `Cc1[nH]c(/C=C2\C(=O)Nc3ccc(F)cc32)c(C)c1C(=O)NCCN1CCCC1`, the Potency in assay [1] is 14.6 µM (active).

Consider `O=C(CN1C2=NCCN2c2ccccc21)c1ccc(-c2ccccc2)cc1`, for which the Potency in assay [1] was 18.4 µM (active); in assay [2], 16.4 µM (active).

Regarding `CN(c1ccc(NC(=O)Nc2ccccc2)cc1)S(=O)(=O)c1cnn(-c2ccc(F)cc2)c1`, in assay [1], the Potency was 16.4 µM (active). Also, the max response in assay [2] was -33.8%.

With `Oc1cccc(C2NC(=S)Nc3cccc(F)c32)c1` (stereo not given), the Potency in assay [1] was 5.8 µM (active); in assay [2], 6.51 µM (active).

Regarding `CCC(=C(c1ccc(OCCN2CCCC2)cc1)c1ccc(OCCN2CCCC2)cc1)c1ccccc1`, the Potency in assay [1] was 8.2 µM (active). Moreover, the max response in assay [2] was -11%.

As for `NCC1CCN(c2nccc(-c3ccc4ccccc4c3)n2)CC1`, the Potency in assay [1] was 11.6 µM (active); in assay [2], 6.51 µM (active).

On to `Cc1ccc(NC(=O)C(C)C)cc1C1CCN(Cc2ccc(Oc3ccc(F)c(F)c3)cc2)CC1`, for which the Potency in assay [1] was 13 µM (active).

As to `COC1CCN(c2cccc(-c3cc(NC(C)=O)nc(-n4nc(C)cc4C)n3)n2)CC1`, the Potency in assay [1] is 9.2 µM (active). Also, the max response in assay [2] was -6.53%.

Consider `N#C/C(=C1\Nc2ccccc2S1)c1ccnc(NCCc2cccnc2)n1`, for which the Potency in assay [1] is 7.31 µM (active).

As for `C=C(C)C(=O)OC1CC(CO)CCC/C(CO)=C/C2OC(=O)C(=C)C21` (stereo not given), the Potency in assay [1] was 7.18 µM (active). In addition, the max response in assay [2] is 1.02%.

For `NC(=O)c1cnc(N[C@@H]2CCCC[C@H]2N)nc1Nc1cccc(-n2nccn2)c1`, the Potency was 20.6 µM (active) in assay [1] and 18.4 µM (active) in assay [2].

Turning to `CC(C)(C)c1ccc(NC(=O)N2CCN(c3ncccc3Cl)CC2)cc1`, the Potency in assay [1] is 11.6 µM (active). Moreover, in assay [2], the max response was 4.52%.

For `N#CSc1cc(SC#N)c(N)nc1N`, the Potency in assay [1] is 3.1 µM (active). In addition, the max response in assay [2] was -25%.

As to `Cc1nc(NC(=O)N2CCC[C@H]2C(N)=O)sc1-c1ccnc(C(C)(C)C(F)(F)F)c1`, the Potency was 16.4 µM (active) in assay [1] and 3.66 µM (active) in assay [2].

With `C[C@@H]1COCCN1c1cc(=O)n2c(n1)N(Cc1cncc(Cl)c1)[C@H](C(F)(F)F)CC2`, in assay [1], the Potency was 4.17 µM (active). For the same molecule, the max response in assay [2] is -6.64%.

For the molecule `CN(C)CC1CCn2c(c(C3=C(c4cn(C)c5ccccc45)C(=O)NC3=O)c3ccccc32)C1` (stereo not given), the values for the Potency in assay [1] and in assay [2] were 8.2 µM (active) and 20.6 µM (active), respectively.

Take `N#Cc1cnc2c(Cl)cc(NCc3cn(CCN4CCCCCC4)nn3)cc2c1Nc1ccc(F)c(Cl)c1`: the Potency in assay [1] was 18.4 µM (active).

With `CN(C)CCN(Cc1ccccc1)C(=O)c1cc(-c2ccc(F)cc2)n2nc(C(C)(C)C)cc2n1`, the Potency in assay [1] was 14.6 µM (active). In addition, the max response in assay [2] is -107%.

As for `CN(C)C(=O)COC(=O)c1cc(-c2ccc(C3CCNCC3)cc2)c2ccc(-c3ccc(C(F)(F)F)cc3)cc2c1`, the Potency in assay [1] is 4.61 µM (active).

As for `Cc1cc(-c2nc3cc(F)ccc3s2)ccc1NC(=O)[C@@H](N)CCCCN`, in assay [1], the Potency is 14.6 µM (active).

On to `C[C@H]1[C@H](/C=C/c2ccc(-c3ccccc3C#N)cn2)[C@@H]2[C@@H](C)OC(=O)[C@@H]2C[C@@H]1C`, for which the Potency in assay [1] was 13 µM (active).

Regarding `CCCCCCCCn1cc(CN(CC)CC)c2cc(-c3cnc(N)nc3)ccc21`, the Potency in assay [1] was 16.4 µM (active).

For `Oc1ccc(-c2cnc3ccc(NCc4ccco4)nn23)cc1`, the figures for the Potency in assay [1] and in assay [2] were 20.6 µM (active) and 7.31 µM (active), respectively.
